Laboratory results taken from PubChem BioAssay AID686979 (National Center for Advancing Translational Sciences (NCATS), 2013).
The campaign covered roughly 420,000 compounds. About 50,000 (12%) were called active. Roughly 26% stayed inconclusive and do not appear here. What follows is part of a selection rich in actives, with near analogues and random picks from the rest. Values without a mark were called inactive. Calls follow the shape of the dose curve; as a rule, active = well fitted inhibition curve with a large enough effect; inconclusive = small, poorly fitted or top-dose-only effect; inactive = flat fitted curve, though single readings scatter.

experiment: qHTS for Inhibitors of human tyrosyl-DNA phosphodiesterase 1 (TDP1): qHTS in cells in presence of CPT; details: chicken DT40 Tdp1-/-;hTDP1 cells + 20 nM CPT, ATP luminescence, 48 h; series mostly up to 46.2 µM; activity change, negative = growth inhibition: at the top concentration; also: nearly all actives have a fitted effect of over 55% in size
Outline: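 Chicken DT40 Tdp1-/- cells stably complemented with human TDP1 were seeded at 400 cells/well in medium containing 20 nM camptothecin, exposed to pin-transferred compounds, and grown at 37 °C for at least 48 hr. Viability was read as ATP luminescence.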
% is scaled to controls: 0 for no effect and ±100 for the full control effect; potency is read from the fitted curve at half-maximal effect.

SMILES | activity change, negative = growth inhibition | Potency
COC(=O)c1sc(=S)n(-c2ccc(Cl)cc2)c1C | -11.9% | 
CC(C)CNC(=O)C1(C)CCCN1C(=O)CSc1ccccc1 (stereo unspecified) | -17.6% | 
Cn1c(=O)c(-c2ccccc2)nc2cnc(N3CCNCC3)nc21 | -14.6% | 
Cc1cc(C(=O)NC2CC(C)(C)Cc3c2cnn3-c2ccccc2)n[nH]1 (stereo unspecified) | -10.9% | 
CCN(CC)C(=O)C1=C(C)N(Cc2ccc(F)cc2)C(=O)C(CC(=O)NCc2cccc3ccccc23)C1 (stereo unspecified) |  | inactive
CCn1c(=S)[nH]c2cc(S(=O)(=O)N3CCOCC3)ccc21 | 13.2% | 
Cc1c(CCNC(=O)c2ccc(C(F)(F)F)cc2)sc2nc(-c3ccc(F)cc3)nn12 | -7.8% | 
COc1cc(NC(=O)c2cc(-c3ccc(F)cc3OC(C)C)n[nH]2)cc(OC)c1OC |  | 14.6 µM (active)
COc1cccc(-n2c(N)cc(=O)nc2SCC(=O)Nc2cc(C)on2)c1 | -3.53% | 
CCc1ccc(CNC(=O)C2CCCN(c3nc4ccccc4o3)C2)cc1 (stereo unspecified) | -19.6% | 
CC(C)(c1ccccc1)c1ccc(OCCN)cc1 |  | 18.4 µM (active)
Cc1cc(C)n(-c2ccc(NC(=O)C3CCCCN3C(=O)c3cccs3)cc2)n1 (stereo unspecified) | -10.8% | 
C#CCOCCOCCOCCNc1nc(N2CCN(C(=O)CCCCCCCCCCNC(=O)[C@H]([C@@H](C)CC)n3cc(CCCCN=C(N)N)nn3)CC2)nc(N2CCN(C(=O)CCCCCCCCCCNC(=O)[C@H](CO)n3cc(CCCSC)nn3)CC2)n1 |  | 9.2 µM (active)
c1n[nH]c(NCc2ccc3c(c2)OCO3)n1 | -0.691% | 
CCOc1ccc(NS(=O)(=O)c2ccc(C)c(C(N)=O)c2)cc1 |  | 20.6 µM (active)
Brc1cccc(-c2nnn3c2nc(NC2CCCCC2)c2ccccc23)c1 | 0.81% | 
O=C1c2ccccc2C(=O)N1CCC(O)C[N+](=O)[O-] (stereo unspecified) | -25.6% | 
Cc1sc(NC(=O)c2ccc3ncsc3c2)c(C(N)=O)c1C | -20.7% | 
O=C(NCCCN1CCCC1=O)C(=O)NCC1OCCN1S(=O)(=O)c1ccc(Br)cc1 (stereo unspecified) |  | 18.4 µM (active)
CC(C)c1nc(SCC(=O)NC(=O)NC(C)(C)C)n[nH]1 | -1.92% | 
CCN(CC)S(=O)(=O)c1ccc2[nH]c(=O)cc(C(=O)N(C)C3CCS(=O)(=O)C3)c2c1 (stereo unspecified) | 3.51% | 
O=C(COC(=O)c1cccc(Cl)c1)NC(=O)NCc1ccccc1 | -2.34% | 
O=C(Nc1ccccc1N1CCOCC1)c1ccc(OCc2cscn2)cc1 | -9.05% | 
COc1ccccc1CNc1ncncc1-c1cccc(NS(C)(=O)=O)c1 | -0.692% | 
CCCNC(=O)C1(C)CCN(Cc2csc(-c3ccc(Cl)cc3)n2)C1 (stereo unspecified) |  | 23.1 µM (active)
COCCCNC(=O)c1c(NC(=O)c2cc(=O)c3cc(C)c(C)cc3o2)sc2c1CCCC2 | -17.6% | 

SMILES | activity change, negative = growth inhibition | Potency
CCCCCn1c(SCCC(C)C)nc2c1c(=O)[nH]c(=O)n2C | -24.4% | 
CC(C)NC(=O)COCc1cc(-c2ccc3c(c2)OCO3)on1 | -0.118% | 
COc1ccc(NC(=O)N2CCCC2C(=O)NCc2ccccc2Cl)cc1 (stereo unspecified) | -17.9% | 
S=C(NNC(=S)NC1CC2C=CC1C2)NC1CC2C=CC1C2 (stereo unspecified) | -3.95% | 
CN(C(=O)COC(=O)CNC(=O)C12CC3CC(CC(C3)C1)C2)c1ccccc1 | -8.7% | 
Cc1csc(NC(=O)CSc2nnc(-c3cccnc3)o2)n1 | -4.05% | 
O=C(NCCS(=O)(=O)NCc1ccc(F)cc1)c1ccccc1 | -16.7% | 
CCc1ccc(C(=O)C(C)OC(=O)CN2C(=O)NC3(CCCC3)C2=O)cc1 (stereo unspecified) | -24.3% | 
C=CCOc1ccccc1CNn1c(C)n[nH]c1=S | -15.9% | 
COc1ccc(CCNC(=O)c2cc(-c3ccc4c(c3)OCO4)on2)cc1OC | -10.1% | 
CC1(C(=O)NS(=O)(=O)c2cccs2)CCN1C(=O)Cc1ccc(-c2ccccc2)cc1 (stereo unspecified) | -5.95% | 
CCOC(=O)c1ccc(-c2ccc(/C=C(\C#N)C(=O)Nc3ccc(C)cc3)o2)cc1 |  | 9.2 µM (active)
CCc1ccc(C(=O)NN=C2CCCCCC2)s1 | 3.08% | 
Cc1ccccc1CSCCNC(=O)C1CCN(S(=O)(=O)Cc2ccccc2)CC1 | -2.3% | 
COc1ccc(OC)c(NC(=O)/C=C/c2ccc(C)o2)c1 | -27.6% | 
O=C(c1cc(Cl)cc(Cl)c1)N1CCC(=O)N(C(COCc2ccccc2)Cc2ccccc2)CC1 (stereo unspecified) |  | 13 µM (active)
S=C(Nc1ccc(Cl)cc1Cl)N1CCCC1 | 1.1% | 
COc1ccc2nc(Nc3nc(-c4ccncc4)cs3)sc2c1 | -20% | 
O=C(OCc1cn(-c2ccc(Cl)c(Cl)c2)nn1)c1ccccc1Cl | -12.9% | 
O=C(Nc1nnc(-c2ccc(F)cc2)s1)c1c(F)cccc1Cl | -17.1% | 
COc1ccc(-c2cc(C(=O)NC(Cc3c[nH]c4ccccc34)C(=O)O)c(C)o2)cc1OC (stereo unspecified) |  | 29.1 µM (active)
CC(Oc1ccccc1)C(=O)N[C@@H]1C(=O)N2[C@@H]1SC(C)(C)[C@@H]2C(=O)O (stereo partly specified) | 6.19% [at 21.1 µM] | 
N#CCSc1nc(-c2ccccc2)nc2ccc(F)cc12 | -12% | 
CC1CCCCN1S(=O)(=O)c1ccc(C(=O)Nc2nnc(-c3cccs3)o2)cc1 (stereo unspecified) |  | 6.51 µM (active)
O=C1c2ccccc2C2=Nc3ccccc3SC(c3ccccc3F)C12 (stereo unspecified) |  | 14.6 µM (active)
